Source: PubChem BioAssay
Active and inactive are the calls of the source. Unless noted, how the calls were made is not given here.

Legend:
[1] = compound effects on lung adenocarcinoma cell viability – A549, calcein-AM fluorescence, 48 h, basal, profiling panel (AID 1162); settings: higher = more signal; further: test concentration not given here
[2] = compound effects on differentiated 3T3-L1 adipocyte viability – cell-based, 3T3-L1 adipocytes, calcein-AM fluorescence, 48 h, basal, profiling panel (AID 1163); settings: 3T3-L1 adipocytes viability, higher = more signal; further: test concentration not given here
[3] = compound effects on hepatocellular carcinoma cell viability – HepG2, calcein-AM fluorescence, 48 h, basal, profiling panel (AID 1164); settings: higher = more signal; further: test concentration not given here
[4] = compound effects on multiple myeloma cell viability – MM1S, calcein-AM fluorescence, 48 h, basal, profiling panel (AID 1165); settings: higher = more signal;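 further: viability of MM1S multiple myeloma cells under basal unstimulated conditions; test concentration not given here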
[5] = calcein-AM signal in unstimulated myeloma cells – cell-based, calcein-AM fluorescence, 48 h, PK04 Diversity Set, profiling panel (AID 1166); settings: RPMI8226 myeloma viability, higher = more signal;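 further: cells grown under basal conditions without added stimulus; test concentration not given here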
[6] = JC-1 mitochondrial signal, unstimulated HepG2 cells – cell-based, JC-1 fluorescence, 24 h, 100 nL compound, profiling panel (AID 1167); settings: HepG2 mitochondrial potential, higher = more signal; further: test concentration not given here
[7] = JC-1 mitochondrial signal, unstimulated adipocytes – cell-based, JC-1 fluorescence, 3T3-L1 adipocytes, 24 h, 100 nL compound, profiling panel (AID 1168); settings: JC-1 mitochondrial fluorescence, higher = more signal, called active from +8 up or from −8 down; further: test concentration not given here
[8] = JC-1 mitochondrial signal, unstimulated myeloma cells – cell-based, JC-1 fluorescence, RPMI8226, 24 h, 100 nL compound, profiling panel (AID 1169); settings: JC-1 mitochondrial potential fluorescence, higher = more signal; further: test concentration not given here
[9] = JC-1 mitochondrial signal, unstimulated MM1S myeloma – cell-based, JC-1 fluorescence, 24 h, 100 nL compound, profiling panel (AID 1170); settings: MM1S mitochondrial potential, higher = more signal; further: test concentration not given here
[10] = resazurin metabolic signal in A549 cells – cell-based, resazurin fluorescence, 24 h, PK04 Diversity Set, profiling panel (AID 1171); settings: A549 viability, higher = more signal, called active from +8 up or from −8 down; further: test concentration not given here
[11] = resazurin metabolic signal in HepG2 cells – cell-based, resazurin fluorescence, 24 h, PK04 Diversity Set, profiling panel (AID 1172); settings: HepG2 viability, higher = more signal; further: test concentration not given here
[12] = budding yeast growth changes without added modifier – OD600, strain BY4716, 24 h, basal condition, primary screen (AID 1173); settings: S. cerevisiae BY4716 growth, OD600, 24 h; higher = more signal, called active from +8 up or from −8 down
[13] = viability profiling in MM1S myeloma cells – cell-based, resazurin fluorescence, basal, 24 h, PK04 Diversity Set, profiling panel (AID 1174); settings: higher = more signal, called active from +8 up or from −8 down; further: test concentration not given here
[14] = molecular target: Dihydroorotate dehydrogenase (quinone), mitochondrial (Plasmodium falciparum (isolate 3D7)) (UniProt Q08210); assay: inhibition of P. falciparum DHODH – biochemical, C-terminal His tag, absorbance 600 nm, primary screen (AID 1175); settings: PfDHODH enzyme, DCIP absorbance 600 nm; higher = more signal, called active from +8 up or from −8 down;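 further: recombinant parasite enzyme with a five histidine tag at its C terminus; test concentration not given here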
[15] = inhibition of PAO1 biofilm formation – strain PAO1, LB-PBS medium, absorbance 600 nm, primary screen (AID 1176); further: test concentration not given here; settings: P. aeruginosa PAO1 growth/biofilm, A600, 12 h; higher = more signal
[16] = growth modulation of vineyard yeast isolate – strain RM11-1a, OD600, basal, 24 h, primary screen (AID 1177);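 further: cultures grown under basal conditions with no added stressor; test concentration not given here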; settings: S. cerevisiae RM11-1a growth, OD600, 24 h; higher = more signal, called active from +8 up or from −8 down
[17] = growth of efflux-deficient E. coli DRC39 – strain DRC39, OD650, 24 h, E. coli filamentation inducers, primary screen (AID 1178);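 further: growth measured as culture turbidity by optical density at 650 nm; test concentration not given here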; settings: E. coli DRC39 acrAB, higher = more signal, called active from +8 up or from −8 down
[18] = growth of efflux-deficient E. coli DRC39 – strain DRC39, OD650, 48 h, E. coli filamentation inducers, primary screen (AID 1179);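 further: screen aims at cell division blockers that make cells filament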; settings: E. coli DRC39 delta-acrAB growth, higher = more signal, called active from +8 up or from −8 down
[19] = viability profiling in RPMI8226 myeloma cells – cell-based, resazurin fluorescence, basal, 24 h, PK04 Diversity Set, profiling panel (AID 1180); settings: higher = more signal;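 further: RPMI8826 multiple myeloma cell line at 5000 cells per well; test concentration not given here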
[20] = molecular target: E3 ubiquitin-protein ligase XIAP (Homo sapiens) (UniProt P98170); assay: small molecules binding XIAP protein – biophysical, small-molecule microarray, fluorescence 635 nm, primary screen (AID 1181); settings: higher = more signal;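 further: score merges 667 nm emission and signal to noise over triplicate slides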
Chain of E3 ubiquitin-protein ligase XIAP (Homo sapiens) (P98170 whole entry, looked up): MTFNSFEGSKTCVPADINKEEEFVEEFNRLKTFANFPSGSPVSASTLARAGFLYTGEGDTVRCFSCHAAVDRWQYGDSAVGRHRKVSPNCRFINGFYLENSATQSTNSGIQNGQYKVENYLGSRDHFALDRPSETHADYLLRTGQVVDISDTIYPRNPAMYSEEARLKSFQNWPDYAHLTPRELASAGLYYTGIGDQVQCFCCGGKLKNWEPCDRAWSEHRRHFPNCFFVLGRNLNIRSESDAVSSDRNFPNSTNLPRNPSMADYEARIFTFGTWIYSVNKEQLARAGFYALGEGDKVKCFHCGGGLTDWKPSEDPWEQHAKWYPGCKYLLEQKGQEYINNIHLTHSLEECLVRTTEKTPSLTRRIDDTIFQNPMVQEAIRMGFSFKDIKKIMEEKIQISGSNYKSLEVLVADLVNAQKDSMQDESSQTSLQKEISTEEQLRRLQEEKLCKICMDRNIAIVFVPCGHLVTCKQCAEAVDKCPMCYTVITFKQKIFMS

Chain of Dihydroorotate dehydrogenase (quinone), mitochondrial (Plasmodium falciparum (isolate 3D7)) (Q08210 whole entry, looked up): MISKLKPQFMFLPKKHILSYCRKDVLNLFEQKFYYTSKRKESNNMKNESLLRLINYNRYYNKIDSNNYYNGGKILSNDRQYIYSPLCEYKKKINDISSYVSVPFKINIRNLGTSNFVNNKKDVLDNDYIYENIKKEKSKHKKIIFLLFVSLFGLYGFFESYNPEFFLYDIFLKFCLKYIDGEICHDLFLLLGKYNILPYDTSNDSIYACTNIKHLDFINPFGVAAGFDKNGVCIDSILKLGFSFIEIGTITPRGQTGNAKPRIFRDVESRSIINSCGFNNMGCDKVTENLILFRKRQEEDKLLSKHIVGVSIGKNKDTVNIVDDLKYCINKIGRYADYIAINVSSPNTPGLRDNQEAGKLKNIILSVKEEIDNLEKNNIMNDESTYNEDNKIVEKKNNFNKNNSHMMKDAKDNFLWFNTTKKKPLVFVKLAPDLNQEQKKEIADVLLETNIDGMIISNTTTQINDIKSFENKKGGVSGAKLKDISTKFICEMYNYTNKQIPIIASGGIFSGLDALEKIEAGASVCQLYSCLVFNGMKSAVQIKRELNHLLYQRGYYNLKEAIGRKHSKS

Compound | z-score [1] | z-score [2] | z-score [3] | z-score [4] | z-score [5] | z-score [6] | z-score [7] | z-score [8] | z-score [9] | z-score [10] | z-score [11] | z-score [12] | z-score [13] | composite z-score [14] | z-score [15] | z-score [16] | z-score [17] | z-score [18] | z-score [19] | composite z-score [20]
Cc1ccc(S[C@]2(C(=O)NC(C)C)CC(=O)N(Cc3cc(C(F)(F)F)cc(C(F)(F)F)c3)[C@@H]2c2ccc(CO)cc2)cc1 | 0.15 | -0.312 | -0.286 | 0.395 | 0.392 | -0.387 | -0.5 (inactive) | -0.555 | -0.129 | 0.271 (inactive) | -0.489 | -1.33 (inactive) | 0.528 (inactive) | -1.06 (inactive) | 0.31 (inactive) | -0.656 (inactive) | -0.0813 (inactive) | -0.229 (inactive) | 0.483 | -0.0125
[N-]=[N+]=Nc1ccccc1[C@@H]1OC(c2ccc(OCCCO)cc2)=N[C@]1(Cc1ccccc1)C(=O)N1CCCCC1 | -0.523 | -0.0528 | -0.822 | -2.91 | -4.32 | 0.408 | 1.87 (inactive) | -1.17 | -2.19 | -1.61 (inactive) | -0.819 | -0.592 (inactive) | -3.26 (inactive) | -0.128 (inactive) | 0.109 (inactive) | 1.08 (inactive) | 0.241 (inactive) | 0.174 (inactive) | -3.5 | 0.0512
CO[C@H]1O[C@H](CO)[C@@H](OC(=O)CCc2ccccc2)[C@@H]2OC(=O)[C@@H](Cc3ccccc3)C/C=C/C[C@H](Cc3ccccc3)C(=O)O[C@@H]12 | 1.7 | 0.271 | 0.514 | -0.753 | -0.711 | 0.358 | 0.669 (inactive) | 0.578 | -0.946 | 1.2 (inactive) | 0.195 | -0.559 (inactive) | -0.887 (inactive) | -1.53 (inactive) | -0.661 (inactive) | 0.532 (inactive) | 1.06 (inactive) | 1.79 (inactive) | 0.943 | 0.913
CS(=O)(=O)CCOC(=O)C1=CC(c2ccc(CO)cc2)=CC(C2CC2)N(Cc2sc3ccccc3c2Cl)C=C1C(=O)OCCS(C)(=O)=O (stereo not given) | -0.852 | -0.716 | 0.0312 | -3.29 | -2.92 | 0.424 | 0.662 (inactive) | -0.943 | -1.87 | -1.05 (inactive) | 0.315 | -5.45 (inactive) | -2.63 (inactive) | -1.26 (inactive) | -0.563 (inactive) | 0.272 (inactive) | -3.53 (inactive) | -2.01 (inactive) | -1.85 | 0.0049
COCCOC(=O)N1C(=O)[C@@]2(c3cc(C#CC4=CCCCC4)ccc31)[C@H](c1ccccc1OCCO)N1[C@H](c3ccccc3)[C@H](c3ccccc3)OC(=O)[C@H]1[C@@H]2C(=O)N1CCN(c2ncccn2)CC1 | -1.17 | 0.956 | 0.195 | -0.118 | -1.92 | 0.259 | 2.14 (inactive) | -0.423 | -1.19 | 0.753 (inactive) | 0.574 | 0.456 (inactive) | 0.411 (inactive) | -0.184 (inactive) | 1.56 (inactive) | 0.756 (inactive) | 0.259 (inactive) | -1.22 (inactive) | 0.0816 | -0.124
COC(=O)C1=CC(CCCO)=CC(c2cccs2)N(Cc2cccc(OC(F)(F)F)c2)C=C1C(=O)OC (stereo not given) | -0.855 | 0.543 | 0.896 | -2.69 | -3.76 | 0.996 | 0.000649 (inactive) | -0.786 | -0.512 | -0.257 (inactive) | -0.872 | -0.487 (inactive) | -1.46 (inactive) | -3.05 (inactive) | 0.82 (inactive) | 0.0036 (inactive) | 0.581 (inactive) | 0.153 (inactive) | -1.16 | -0.0756
CO[C@H]1O[C@H](CO)[C@@H](OC(=O)Nc2ccc3c(c2)OCO3)[C@H](OC(=O)Nc2ccc3c(c2)OCO3)[C@@H]1OC(=O)Nc1ccc2c(c1)OCO2 | -0.077 | 0.0003 | -0.797 | -1.89 | -1.84 | -1.14 | -0.13 (inactive) | -0.538 | -0.357 | -0.333 (inactive) | -0.907 | 1.44 (inactive) | -0.309 (inactive) | -0.732 (inactive) | 1.05 (inactive) | 1.81 (inactive) | 1.01 (inactive) | -0.147 (inactive) | -0.472 | 0.374
CCCCCN1CC=CC23O[C@@H]4/C=C\CCC(C)OC(=O)C4[C@H]2C(=O)N(C(CO)C(C)C)[C@@H]3C1=O (stereo not given in full) | -0.588 | 0.214 | -0.272 | 1.82 | 0.216 | -0.224 | -0.0517 (inactive) | 0.699 | -0.577 | 0.829 (inactive) | 0.713 | -0.82 (inactive) | -0.502 (inactive) | -1.74 (inactive) | 0.193 (inactive) | -0.116 (inactive) | 0.451 (inactive) | 0.236 (inactive) | 1.41 | 0.0627
COC(=O)C/C=C/C[C@]1(O)C(=O)N(C)c2ccccc21 | 1.59 | 0.349 | 1.39 | 0.672 | -0.419 | 1.25 | -0.694 (inactive) | -0.838 | 2.2 | 0.946 (inactive) | 0.197 | -1.81 (inactive) | 0.913 (inactive) | -0.429 (inactive) | 0.732 (inactive) | -2.6 (inactive) | 2.38 (inactive) | 0.875 (inactive) | 0.547 | -0.0861
